In PubChem BioAssay one finds composite z-score and z-score data, which are given here for 5 compounds.

Molecules are shown by their SMILES. Calls of active or inactive are those of the source.

For assay [1], the system named is PRMT1 (protein arginine N-methyltransferase 1). Put plainly: PRMT1 binders on small-molecule microarrays, primary screen, biochemical, small-molecule microarray, 635 nm fluorescence (AID 1088).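 Note: binding of Prmt1 protein to compounds spotted on small-molecule microarray slides.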 Conditions: small-molecule microarray binding, higher = more signal.
The nature of assay [2]: yeast growth modulation, basal conditions, primary screen, YJM789 clinical isolate, OD600, 24 h (AID 1089).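 Note: growth of clinical yeast isolate S. cerevisiae YJM 789 seeded 1000 cells per well; test concentration not given here.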 Conditions: S. cerevisiae YJM789 growth, higher = more signal, called active from +8 up or from −8 down.
Assay [3] can be described thus: fission yeast growth modulation, primary screen, strain 972, OD600, 24 h, no modulator (AID 1090).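 Note: basal condition with compound alone and no growth modifier present; test concentration not given here.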 Conditions: S. pombe 972 growth, higher = more signal, called active from +8 up or from −8 down.
The nature of assay [4]: S. cerevisiae growth modulation with rapamycin, primary screen, strain BY4716, OD600, 96 h (AID 1091). Note: test concentration not given here. Particulars: higher = more signal, called active from +8 up or from −8 down.
Assay [5] concerns the target Torsin-1A-interacting protein 2 (Homo sapiens) (UniProt Q8NFQ8). Briefly: LULL1 binders on small-molecule microarray, primary screen, cell lysate, human LULL1 lysate, 635/667 nm fluorescence (AID 1092).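 Note: probe is lysate of COS7 cells overexpressing human LULL1; score merges per-feature 667 nm fluorescence with signal-to-noise.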 Conditions: hLULL1 lysate binding, 635 nm fluorescence, higher = more signal.
A short description of assay [6]: E. coli growth modulation, two-sided OD650, primary screen, E. coli filamentation project, strain DRC41, 24 h (AID 1093).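 Note: MC1000 strain lacking acrAB efflux and sulA so SOS filamentation is blocked; test concentration not given here.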 Conditions: OD650, 24 h, higher = more signal, called active from +8 up or from −8 down.
The nature of assay [7]: small-molecule microarray binders of probe aLefty2, primary screen, biochemical, biotinylated probe, 635/667 nm fluorescence (AID 1094).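 Note: score merges spot fluorescence near 667 nm with spot signal-to-noise ratio.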 Particulars: higher = more signal.
The subject of assay [8] is Noggin (protein binding on small-molecule microarray). Put plainly: Noggin binders on small-molecule microarray, primary screen, biochemical, 635/667 nm fluorescence (AID 1095).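 Note: score merges 667 nm feature fluorescence with signal to noise over triplicate slides.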 Conditions: 635 nm fluorescence, higher = more signal.
Assay [9] concerns the target Neurogenic locus notch homolog protein 3 (Homo sapiens) (UniProt Q9UM47). Put plainly: NOTCH3 binders on small-molecule microarray, primary screen, biochemical, 635/667 nm fluorescence (AID 1096). Conditions: NOTCH3 binding, 635 nm fluorescence, higher = more signal.
Assay [10] in a line: small-molecule microarray binders of probe aEGFR, primary screen, biochemical, biotinylated probe, 635/667 nm fluorescence (AID 1097).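 Note: probe is a biotinylated anti-EGFR antibody binding compounds printed on slides; score combines fluorescence near 667 nm and signal to noise of each spot.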 Conditions: higher = more signal.
Assay [11] relates to Plasmodium falciparum Sir2 (PF13_0152, Sir2A). Put plainly: pfSir2 binders on small-molecule microarrays, primary screen, biochemical, small-molecule microarray, 635 nm fluorescence (AID 1098).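 Note: score merges spot fluorescence intensity with its signal-to-noise ratio.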 Particulars: small-molecule microarray binding, fluorescence 635 nm; higher = more signal.
A short description of assay [12]: small-molecule microarray binders of probe aDKK1, primary screen, biochemical, biotinylated probe, 635/667 nm fluorescence (AID 1099).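 Note: score merges 667nm spot fluorescence with signal to noise across triplicate slides; reference of the scale not given here.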 Conditions: higher = more signal.
Assay [13] is described as follows: small-molecule microarray binders of probe aCHRDL2, primary screen, biochemical, biotinylated probe, 635/667 nm fluorescence (AID 1100). Conditions: higher = more signal.
Assay [14] can be described thus: splicing luciferase reporter signal modulators, primary screen, spliceosome inhibition project, cell-based, HEK293, splice +/- reporter (AID 1101).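 Note: HEK293 cells carrying a splicing-competent luciferase reporter gene; test concentration not given here.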 Particulars: luminescence, 24 h, higher = more signal, called active from +8 up or from −8 down. In general terms: In a reporter assay the amount or activity of a reporter protein is the signal.
Assay [15] concerns the target Fibroblast growth factor 10 (Homo sapiens) (UniProt O15520). Briefly: FGF10 binders on small-molecule microarrays, primary screen, biochemical, small-molecule microarray, 635 nm fluorescence (AID 1102). Particulars: FGF10 binding, fluorescence 635 nm, higher = more signal.
In assay [16] the test system is glycogen synthase kinase-3 (GSK3A per assay name; protocol says GSK3B). Briefly: GSK3 binders on small-molecule microarrays, primary screen, biochemical, small-molecule microarray, 635 nm fluorescence, GSK3A (AID 1103). Note: the record names both GSK3A and GSK3B. Conditions: small-molecule microarray binding, fluorescence 635 nm; higher = more signal.
Assay [17] deals with Epidermal growth factor receptor (Homo sapiens) (UniProt P00533). Put plainly: EGFR binders on small-molecule microarrays, primary screen, biochemical, small-molecule microarray, 635 nm fluorescence (AID 1104).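 Note: score merges 667 nm emission intensity with spot signal to noise over triplicate slides.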 Particulars: EGFR binding, higher = more signal.
Assay [18] has as its target Follistatin-related protein 3 (Homo sapiens) (UniProt O95633). Put plainly: FSTL3 binders on small-molecule microarrays, primary screen, biochemical, small-molecule microarray, 635 nm fluorescence (AID 1105).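 Note: score merges emission near 667 nm and signal to noise per printed spot across three slides.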 Particulars: FSTL3 binding, higher = more signal.
For assay [19], the target named is Dickkopf-related protein 1 (Homo sapiens) (UniProt O94907). Put plainly: DKK1 binders on small-molecule microarrays, primary screen, biochemical, small-molecule microarray, 635 nm fluorescence scan (AID 1106).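 Note: score merges emission near 667 nm with signal to noise over three replicate slides.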 Particulars: DKK1 binding, higher = more signal.
Assay [20] concerns Inhibin beta A chain (activin A). Put plainly: INHBA (activin A) binders on microarrays, primary screen, biochemical, small-molecule microarray, 635 nm fluorescence scan (AID 1107).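 Note: mouse activin A protein probed at 4.33 µg/mL on printed slides; score merges bound-protein fluorescence near 667 nm with spot signal-to-noise.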 Particulars: small-molecule microarray binding, higher = more signal.

Dickkopf-related protein 1 (Homo sapiens), sequence (O94907 whole entry, looked up): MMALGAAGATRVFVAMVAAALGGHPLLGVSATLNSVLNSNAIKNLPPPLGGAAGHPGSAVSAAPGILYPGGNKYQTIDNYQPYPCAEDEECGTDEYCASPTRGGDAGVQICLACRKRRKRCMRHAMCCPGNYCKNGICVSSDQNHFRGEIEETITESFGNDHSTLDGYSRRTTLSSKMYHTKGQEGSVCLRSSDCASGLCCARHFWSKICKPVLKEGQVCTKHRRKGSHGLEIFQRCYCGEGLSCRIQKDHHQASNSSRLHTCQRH
Follistatin-related protein 3 (Homo sapiens), sequence (O95633 whole entry, looked up): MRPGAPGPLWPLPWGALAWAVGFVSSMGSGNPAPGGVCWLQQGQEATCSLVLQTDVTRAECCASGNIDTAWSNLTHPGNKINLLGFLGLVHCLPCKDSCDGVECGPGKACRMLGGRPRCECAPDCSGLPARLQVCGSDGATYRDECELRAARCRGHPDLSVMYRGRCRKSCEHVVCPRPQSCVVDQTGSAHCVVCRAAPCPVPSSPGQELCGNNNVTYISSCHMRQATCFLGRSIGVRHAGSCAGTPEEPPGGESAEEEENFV
Epidermal growth factor receptor (Homo sapiens), sequence (P00533 whole entry, looked up): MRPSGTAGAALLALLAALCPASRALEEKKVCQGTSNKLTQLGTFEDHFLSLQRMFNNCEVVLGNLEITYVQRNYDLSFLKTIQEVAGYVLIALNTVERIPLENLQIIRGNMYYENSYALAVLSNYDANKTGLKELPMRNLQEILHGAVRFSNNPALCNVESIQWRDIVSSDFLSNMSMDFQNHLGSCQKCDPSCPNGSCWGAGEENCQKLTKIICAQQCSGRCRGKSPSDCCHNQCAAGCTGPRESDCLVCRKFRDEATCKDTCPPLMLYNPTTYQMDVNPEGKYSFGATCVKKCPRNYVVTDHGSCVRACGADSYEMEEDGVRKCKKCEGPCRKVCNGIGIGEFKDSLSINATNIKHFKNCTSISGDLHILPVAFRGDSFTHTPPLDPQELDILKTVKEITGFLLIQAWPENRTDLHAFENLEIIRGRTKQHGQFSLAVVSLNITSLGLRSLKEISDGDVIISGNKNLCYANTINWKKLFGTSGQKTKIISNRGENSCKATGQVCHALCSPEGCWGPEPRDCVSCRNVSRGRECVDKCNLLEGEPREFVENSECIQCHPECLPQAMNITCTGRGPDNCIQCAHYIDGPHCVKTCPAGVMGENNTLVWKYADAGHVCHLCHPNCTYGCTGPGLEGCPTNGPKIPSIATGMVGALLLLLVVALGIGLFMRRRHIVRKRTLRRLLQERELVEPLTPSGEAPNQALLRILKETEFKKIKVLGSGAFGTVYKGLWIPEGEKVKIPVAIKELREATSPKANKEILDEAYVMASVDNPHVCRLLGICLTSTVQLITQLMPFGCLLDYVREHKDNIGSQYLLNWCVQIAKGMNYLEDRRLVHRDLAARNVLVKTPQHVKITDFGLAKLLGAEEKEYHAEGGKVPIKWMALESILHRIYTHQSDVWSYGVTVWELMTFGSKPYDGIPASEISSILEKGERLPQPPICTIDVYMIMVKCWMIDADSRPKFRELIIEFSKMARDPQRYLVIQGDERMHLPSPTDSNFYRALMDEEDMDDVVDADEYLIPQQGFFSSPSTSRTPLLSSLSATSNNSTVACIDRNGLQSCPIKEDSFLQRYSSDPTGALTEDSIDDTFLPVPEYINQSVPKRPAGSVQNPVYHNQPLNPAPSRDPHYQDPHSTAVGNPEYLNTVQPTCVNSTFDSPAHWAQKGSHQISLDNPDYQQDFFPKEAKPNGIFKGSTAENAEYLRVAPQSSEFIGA
Neurogenic locus notch homolog protein 3 (Homo sapiens), sequence (Q9UM47 whole entry, looked up): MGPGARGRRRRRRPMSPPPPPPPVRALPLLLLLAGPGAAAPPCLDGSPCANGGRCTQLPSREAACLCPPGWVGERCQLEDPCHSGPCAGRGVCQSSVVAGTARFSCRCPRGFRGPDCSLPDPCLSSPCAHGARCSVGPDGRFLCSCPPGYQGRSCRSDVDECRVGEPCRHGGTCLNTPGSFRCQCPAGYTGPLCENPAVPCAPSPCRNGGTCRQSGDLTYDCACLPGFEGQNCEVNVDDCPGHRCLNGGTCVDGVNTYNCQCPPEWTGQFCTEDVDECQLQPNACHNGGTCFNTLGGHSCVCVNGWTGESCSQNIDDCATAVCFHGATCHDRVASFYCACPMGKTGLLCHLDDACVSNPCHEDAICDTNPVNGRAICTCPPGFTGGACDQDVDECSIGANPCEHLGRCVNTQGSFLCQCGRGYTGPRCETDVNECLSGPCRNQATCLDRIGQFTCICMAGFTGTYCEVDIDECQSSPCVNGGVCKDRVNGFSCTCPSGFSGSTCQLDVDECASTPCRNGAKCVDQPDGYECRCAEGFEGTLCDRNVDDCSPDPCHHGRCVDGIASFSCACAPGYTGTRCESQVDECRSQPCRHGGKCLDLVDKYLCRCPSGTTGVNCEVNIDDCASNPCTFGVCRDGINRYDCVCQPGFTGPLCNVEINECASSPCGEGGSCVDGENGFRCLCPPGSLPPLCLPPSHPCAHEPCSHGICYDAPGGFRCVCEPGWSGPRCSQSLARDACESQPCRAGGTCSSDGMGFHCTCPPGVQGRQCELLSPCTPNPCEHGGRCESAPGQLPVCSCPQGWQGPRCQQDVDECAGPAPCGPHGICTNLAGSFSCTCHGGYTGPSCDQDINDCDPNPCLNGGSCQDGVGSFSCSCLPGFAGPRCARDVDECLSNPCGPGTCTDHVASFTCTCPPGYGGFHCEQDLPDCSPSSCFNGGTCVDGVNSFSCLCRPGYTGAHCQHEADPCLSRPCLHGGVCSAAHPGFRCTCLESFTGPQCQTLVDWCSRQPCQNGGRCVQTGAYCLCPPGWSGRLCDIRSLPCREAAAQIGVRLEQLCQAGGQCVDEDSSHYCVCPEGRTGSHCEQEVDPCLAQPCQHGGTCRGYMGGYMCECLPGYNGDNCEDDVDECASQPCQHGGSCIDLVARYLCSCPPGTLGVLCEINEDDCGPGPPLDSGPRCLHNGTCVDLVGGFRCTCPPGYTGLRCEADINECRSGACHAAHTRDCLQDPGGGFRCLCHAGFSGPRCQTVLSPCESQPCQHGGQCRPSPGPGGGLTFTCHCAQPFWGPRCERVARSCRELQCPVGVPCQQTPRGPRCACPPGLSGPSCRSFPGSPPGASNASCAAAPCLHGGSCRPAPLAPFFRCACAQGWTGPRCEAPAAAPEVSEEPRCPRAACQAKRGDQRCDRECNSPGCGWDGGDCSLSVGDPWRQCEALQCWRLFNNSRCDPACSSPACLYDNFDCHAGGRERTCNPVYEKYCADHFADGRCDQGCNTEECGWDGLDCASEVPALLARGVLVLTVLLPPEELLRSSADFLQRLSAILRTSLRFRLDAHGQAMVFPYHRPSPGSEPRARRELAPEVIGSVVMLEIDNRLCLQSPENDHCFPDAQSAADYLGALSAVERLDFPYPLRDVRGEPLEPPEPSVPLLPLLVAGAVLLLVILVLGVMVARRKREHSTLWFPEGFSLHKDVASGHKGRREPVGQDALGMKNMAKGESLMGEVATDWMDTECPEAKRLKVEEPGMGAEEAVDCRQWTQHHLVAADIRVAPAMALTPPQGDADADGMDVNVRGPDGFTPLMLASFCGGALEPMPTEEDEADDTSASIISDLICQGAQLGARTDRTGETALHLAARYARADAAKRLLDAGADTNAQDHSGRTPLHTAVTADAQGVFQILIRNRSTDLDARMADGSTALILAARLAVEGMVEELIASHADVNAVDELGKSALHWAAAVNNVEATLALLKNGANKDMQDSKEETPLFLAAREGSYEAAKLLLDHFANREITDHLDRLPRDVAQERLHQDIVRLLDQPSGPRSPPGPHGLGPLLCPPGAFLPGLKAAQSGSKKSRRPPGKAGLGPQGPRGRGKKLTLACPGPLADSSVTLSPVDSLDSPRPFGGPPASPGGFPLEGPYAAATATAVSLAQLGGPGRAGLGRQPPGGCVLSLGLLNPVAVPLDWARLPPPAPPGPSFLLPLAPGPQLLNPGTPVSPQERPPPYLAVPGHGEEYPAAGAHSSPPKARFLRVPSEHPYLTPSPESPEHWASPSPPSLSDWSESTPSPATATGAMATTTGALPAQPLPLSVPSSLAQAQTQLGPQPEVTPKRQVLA
Fibroblast growth factor 10 (Homo sapiens), sequence (O15520 whole entry, looked up): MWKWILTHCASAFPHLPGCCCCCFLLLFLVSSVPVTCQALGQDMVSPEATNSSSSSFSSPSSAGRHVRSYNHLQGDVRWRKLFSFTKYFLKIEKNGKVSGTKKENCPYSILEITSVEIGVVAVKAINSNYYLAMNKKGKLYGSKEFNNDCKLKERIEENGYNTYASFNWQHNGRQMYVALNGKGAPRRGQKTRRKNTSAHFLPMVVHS
Torsin-1A-interacting protein 2 (Homo sapiens), sequence (Q8NFQ8 whole entry, looked up): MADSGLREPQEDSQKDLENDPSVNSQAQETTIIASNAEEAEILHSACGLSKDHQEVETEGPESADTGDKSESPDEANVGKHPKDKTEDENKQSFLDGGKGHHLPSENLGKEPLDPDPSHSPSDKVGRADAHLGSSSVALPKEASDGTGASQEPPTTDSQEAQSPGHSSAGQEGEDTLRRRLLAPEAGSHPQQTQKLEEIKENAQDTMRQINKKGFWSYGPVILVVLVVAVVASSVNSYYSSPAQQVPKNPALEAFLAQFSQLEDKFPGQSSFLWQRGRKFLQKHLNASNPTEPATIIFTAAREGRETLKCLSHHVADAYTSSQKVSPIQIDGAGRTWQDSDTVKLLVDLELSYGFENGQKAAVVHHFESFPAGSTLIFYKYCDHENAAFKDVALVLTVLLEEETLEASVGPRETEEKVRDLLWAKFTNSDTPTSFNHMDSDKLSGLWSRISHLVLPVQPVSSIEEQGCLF

Turning to `O=C1OCC=C[C@H]2OC34C=CCN(Cn5nnc6ccccc65)C(=O)[C@H]3N(CCCO)C(=O)[C@@H]4[C@@H]12` (stereo not given in full), the composite z-score in assay [1] was -0.169; in [5], 0.433; in assay [7] it was -0.217; in assay [8] it was -0.2; in assay [9] it was -0.579; in assay [10], -0.356. Besides, the composite z-score in assay [11] is -0.0241; in assay [12], -0.0481; in assay [13], 0.368; in [15], -0.21; in assay [16], -1.08; in assay [17] it was -0.577. Further, the results for the composite z-score in assay [18], in [19] and in [20] were -1.39, -0.448 and 0.839, respectively. Further, the z-score in assay [2] is 0.465 (inactive); in assay [3], -0.883 (inactive); in [4] it was -0.437 (inactive); in assay [6], 1.93 (inactive); in [14], -1.26 (inactive).

Consider `Cc1cc(C)c(C(O)C2C=CC3C(=O)N(c4ccccc4)C(=O)C3N2Nc2ccc(C(C)C)cc2)c(C)c1` (stereo not given), for which the composite z-score in [1] is 1.57; in assay [5], 3.42; in assay [7], 0.255; in assay [8], -0.163; in assay [9], 1.03; in assay [10], -0.0172. The composite z-score in [11] is 0.68; in assay [12], 1.19; in [13] it was 1.08; in assay [15], 0.978; in [16], 1.25; in [17] it was -0.0206. The composite z-score is 0.818 in [18], -0.0403 in assay [19] and 0.202 in [20]. Also, the z-score was 1.14 (inactive) in [2]; 0.863 (inactive) in assay [3]; 1.26 (inactive) in assay [4]; -1.87 (inactive) in assay [6]; -0.00156 (inactive) in [14].

Regarding `COCCOC(=O)N1C(=O)[C@@]2(c3cc(C#CC4=CCCCC4)ccc31)[C@H](c1ccc(O)cc1)N1[C@H](c3ccccc3)[C@H](c3ccccc3)OC(=O)[C@H]1[C@@H]2C(=O)N1CCN(c2ncccn2)CC1`, the composite z-score in assay [1] was 0.234; in assay [5] it was -0.142; in [7] it was -0.192; in [8], -1.1; in [9] it was -0.756; in assay [10], -0.348. Besides, the composite z-score in [11] was -0.0148; in assay [12] it was -0.222; in assay [13], 0.649; in assay [15] it was -0.769; in assay [16] it was -0.858; in assay [17], -1.04. For the same compound, the composite z-score in assay [18] was -1.85; in assay [19], -1.22; in assay [20] it was -0.918. In addition, the z-score in assay [2] is 0.358 (inactive); in [3], 0.371 (inactive); in assay [4] it was 0.58 (inactive); in assay [6], -0.737 (inactive); in assay [14], -0.297 (inactive).

Consider `O=C1OCCC/C=C\[C@H]2OC34C=CCN(CCN5CCOCC5)C(=O)[C@H]3N(CCCCCCO)C(=O)[C@@H]4C12` (stereo not given in full), for which the composite z-score is 0.733 in assay [1]; 2.39 in assay [5]; -0.166 in [7]; -0.0171 in assay [8]; 0.18 in assay [9]; -0.0953 in assay [10]. Further, the composite z-score in [11] was 1.16; in assay [12] it was -0.0117; in [13], -0.0021; in assay [15] it was -0.145; in assay [16], 0.229; in assay [17] it was -0.684. In addition, the composite z-score is -0.0634 in assay [18], -0.528 in [19] and 1.41 in assay [20]. The z-score in [2] is -1.84 (inactive); in assay [3], -1.29 (inactive); in [4], -0.529 (inactive); in assay [6], 1.33 (inactive); in [14] it was -1.4 (inactive).

On to `COCCOC(=O)N1C(=O)[C@@]2(c3ccccc31)[C@H](C(=O)N1CCN(c3ncccn3)CC1)[C@H]1C(=O)O[C@H](c3ccccc3)[C@H](c3ccccc3)N1[C@@H]2c1ccc(O)cc1`, for which the composite z-score in assay [1] is 1.55; in assay [5] it was 2.25; in assay [7], -0.122; in assay [8], 0.161; in assay [9], 0.679; in assay [10], -0.184. Also, the composite z-score in [11] is 1.59; in assay [12], 0.184; in assay [13], 0.573; in [15], 0.745; in assay [16] it was 0.53; in [17], 0.0611. In addition, the composite z-score in assay [18] was -0.11; in assay [19], 0.278; in assay [20] it was -0.66. Besides, the z-score is 0.232 (inactive) in [2]; 1.07 (inactive) in assay [3]; 1.72 (inactive) in assay [4]; 1.48 (inactive) in [6]; 0.554 (inactive) in assay [14].
